# Paper PMC5540273 (PLoS ONE, 2017)
# Columns and labels:
# Details in all cases: concentration: 1 μM,replicates: in singlicate; n = 1
# NIM1 = system: T1, NIM1
# T1 construct: gene MGC42105
# NLK = system: NLK
# OSR1 = system: T2, OSR1
# T2 construct: gene OXSR1
# PAK1 = system: PAK1
# PAK2 = system: PAK2
# PAK3 = system: PAK3
# PAK4 = system: PAK4
# PAK6 = system: PAK6
# PAK7 = system: PAK7
# PCTK1 = system: T3, PCTK1
# T3 construct: gene CDK16
# 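Also: KINOMEscan kinase panel screen.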
SMILES,%Inh (NIM1),%Inh (NLK),%Inh (OSR1),%Inh (PAK1),%Inh (PAK2),%Inh (PAK3),%Inh (PAK4),%Inh (PAK6),%Inh (PAK7),%Inh (PCTK1)
COc1cc2nccc(Nc3ccc(Oc4ccccc4)cc3)c2cc1OC.Cl [GI261656],5%,0%,0%,0%,0%,0%,0%,0%,3%,0%
CC(=O)Nc1nc2cnc(Nc3cc(NC(=O)c4cccc(CC(C)(C)C#N)c4)ccc3C)nc2s1,23%,1%,41%,25%,25%,28%,8%,21%,2%,25%
C[C@@H]1CCN(C(=O)N2CCCC2)C[C@@H]1N(C)c1ncnc2[nH]ccc12,18%,0%,11%,0%,0%,25%,0%,0%,3%,5%
C[C@@H](Oc1cc(-n2cnc3ccc(-c4ccncc4)cc32)sc1C(N)=O)c1ccccc1Cl [GSK483724],13%,49%,11%,8%,29%,21%,44%,13%,10%,7%
OCCn1cc(-c2cnc3nnn(Cc4ccc5ncccc5c4)c3n2)cn1,0%,0%,0%,6%,13%,0%,11%,0%,0%,0%
CN(c1cccc(CNc2nc(Nc3ccc4c(c3)CC(=O)N4)ncc2C(F)(F)F)c1)S(C)(=O)=O,0%,8%,0%,15%,42%,0%,11%,14%,13%,0%
CCOC(=O)N1CCC(n2cnc(-c3ccc(F)cc3)c2-c2ccnc(N)n2)CC1 [SB-219952],31%,92.7%,1%,3%,26%,9%,28%,6%,11%,0%
